Test results from PMC7862700, “An all-to-all approach to the identification of sequence-specific readers for epigenetic DNA modifications on cytosine”.

The sequences below were run against T1, SPIC (Homo sapiens, UniProt Q8N5J4 1-248) (assay: DAPPL (digital affinity profiling via proximity ligation, sequencing); 10 mM Tris-HCl pH 7.5, 50 mM NaCl, 1 mM DTT, 4% glycerol, room temperature, 30 min; GST-TFs on glutathione beads, 16-mer random dsDNA library, 0.1% formaldehyde crosslink after washing; high values mean tight binding). Conditions: protein: recombinant; tags: N-terminal GST; dsDNA, one strand shown.
T1 sequence: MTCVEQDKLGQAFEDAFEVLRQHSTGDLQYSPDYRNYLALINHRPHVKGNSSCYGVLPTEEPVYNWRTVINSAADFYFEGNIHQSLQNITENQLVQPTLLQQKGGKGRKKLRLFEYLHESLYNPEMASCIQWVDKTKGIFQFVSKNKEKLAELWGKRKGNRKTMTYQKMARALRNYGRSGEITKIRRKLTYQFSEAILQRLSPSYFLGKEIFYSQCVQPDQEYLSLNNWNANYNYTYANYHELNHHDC
Summary of the method: (§1)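 Yeast served to express human transcription factors as GST fusions, which were then captured on glutathione beads and labelled with DNA barcodes. Pooled with a tag-only sample, they were incubated with 200 nmole of a 16-mer random double-stranded DNA library for 30 min at room temperature in Tris/NaCl/DTT/glycerol buffer, washed, crosslinked with 0.1% formaldehyde, ligated by proximity, amplified by PCR and sequenced. Dividing each hexamer's read frequency for a factor by its frequency for the tag-only sample gives the binding signal.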
For CCAGCA, the binding signal was 1.1 fold enrichment (6-mer frequency, TF over GST control). With TTGAGA the binding signal was 1.02 fold enrichment (6-mer frequency, TF over GST control). TCGAAA was tested, and the binding signal was 1.06 fold enrichment (6-mer frequency, TF over GST control). TAGAAC was tested, and the binding signal was 1 fold enrichment (6-mer frequency, TF over GST control). CTAGGA was tested, and the binding signal was 1.01 fold enrichment (6-mer frequency, TF over GST control). For AGAACC, the binding signal was 1.03 fold enrichment (6-mer frequency, TF over GST control). For TTAGGC, the binding signal was 1.08 fold enrichment (6-mer frequency, TF over GST control). For AGAACT, the binding signal was 1.03 fold enrichment (6-mer frequency, TF over GST control). In the case of TCGAAG, the binding signal is reported as 1.02 fold enrichment (6-mer frequency, TF over GST control).

Each sequence was assayed against ELF4 (Homo sapiens, UniProt Q99607 1-663) in the same assay as above. Conditions: protein: recombinant; tags: N-terminal GST; dsDNA, one strand shown.
ELF4, sequence (Q99607 whole entry): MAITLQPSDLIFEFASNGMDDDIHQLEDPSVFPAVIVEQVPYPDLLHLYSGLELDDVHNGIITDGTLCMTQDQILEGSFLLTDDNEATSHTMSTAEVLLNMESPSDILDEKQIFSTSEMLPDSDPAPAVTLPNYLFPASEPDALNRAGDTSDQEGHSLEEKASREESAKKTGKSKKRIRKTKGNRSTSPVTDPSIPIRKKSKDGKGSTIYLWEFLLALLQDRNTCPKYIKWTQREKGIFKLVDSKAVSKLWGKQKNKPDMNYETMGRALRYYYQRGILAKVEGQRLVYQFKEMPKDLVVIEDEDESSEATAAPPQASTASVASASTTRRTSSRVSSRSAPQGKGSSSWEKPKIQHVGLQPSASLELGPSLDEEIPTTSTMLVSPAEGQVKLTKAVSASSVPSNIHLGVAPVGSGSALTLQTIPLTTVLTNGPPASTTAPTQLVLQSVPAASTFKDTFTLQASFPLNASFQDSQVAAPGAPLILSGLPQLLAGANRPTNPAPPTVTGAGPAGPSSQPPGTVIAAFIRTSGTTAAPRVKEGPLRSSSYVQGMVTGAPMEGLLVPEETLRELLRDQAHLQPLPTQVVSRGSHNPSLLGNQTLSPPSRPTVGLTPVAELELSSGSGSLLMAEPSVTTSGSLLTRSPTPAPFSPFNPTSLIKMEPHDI
Summary of the method: as §1
With AGATTA the binding signal was 1.05 fold enrichment (6-mer frequency, TF over GST control). With CCAGAA the binding signal was 1.05 fold enrichment (6-mer frequency, TF over GST control). In the case of ATCGCG, the binding signal is reported as 1 fold enrichment (6-mer frequency, TF over GST control). In the case of TAGCGC, the binding signal is reported as 1.01 fold enrichment (6-mer frequency, TF over GST control). For CCAGCT, the binding signal was 1.02 fold enrichment (6-mer frequency, TF over GST control). In the case of AGAATA, the binding signal is reported as 1.06 fold enrichment (6-mer frequency, TF over GST control). ACGAAG was tested, and the binding signal was 1.01 fold enrichment (6-mer frequency, TF over GST control). In the case of ATTAGT, the binding signal is reported as 1.06 fold enrichment (6-mer frequency, TF over GST control). AGGGTT was tested, and the binding signal was 1.03 fold enrichment (6-mer frequency, TF over GST control). In the case of GCGAAT, the binding signal is reported as 1.02 fold enrichment (6-mer frequency, TF over GST control). With GATAAA the binding signal was 1.01 fold enrichment (6-mer frequency, TF over GST control). For TCGGCT, the binding signal was 1.1 fold enrichment (6-mer frequency, TF over GST control). For TCAGAA, the binding signal was 1 fold enrichment (6-mer frequency, TF over GST control). For CGAATG, the binding signal was 1.13 fold enrichment (6-mer frequency, TF over GST control). In the case of GAATGA, the binding signal is reported as 1 fold enrichment (6-mer frequency, TF over GST control).

The sequences below were run against T2, ELK4 (Homo sapiens, UniProt P28324-2 1-405) in the same assay as above. Conditions: protein: recombinant; tags: N-terminal GST; dsDNA, one strand shown.
T2 sequence: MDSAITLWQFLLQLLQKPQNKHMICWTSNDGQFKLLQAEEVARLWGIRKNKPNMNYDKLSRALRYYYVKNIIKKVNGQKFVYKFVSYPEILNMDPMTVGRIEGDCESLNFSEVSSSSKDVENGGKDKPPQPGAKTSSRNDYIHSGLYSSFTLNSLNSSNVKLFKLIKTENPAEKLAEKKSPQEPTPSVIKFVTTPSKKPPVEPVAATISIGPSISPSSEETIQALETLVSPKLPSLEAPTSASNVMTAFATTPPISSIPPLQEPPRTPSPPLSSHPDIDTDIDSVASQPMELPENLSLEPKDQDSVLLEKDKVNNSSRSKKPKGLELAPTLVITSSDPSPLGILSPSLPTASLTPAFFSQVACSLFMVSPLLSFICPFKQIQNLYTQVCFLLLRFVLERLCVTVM
Summary of the method: as §1
For AGATTA, the binding signal was 1.05 fold enrichment (6-mer frequency, TF over GST control). With CCAGAA the binding signal was 1.06 fold enrichment (6-mer frequency, TF over GST control). For TAGACA, the binding signal was 1.11 fold enrichment (6-mer frequency, TF over GST control). ATCGCG was tested, and the binding signal was 1 fold enrichment (6-mer frequency, TF over GST control). With AGGCTT the binding signal was 1.02 fold enrichment (6-mer frequency, TF over GST control). CCAGCT was tested, and the binding signal was 1.14 fold enrichment (6-mer frequency, TF over GST control). In the case of AGAATA, the binding signal is reported as 1.02 fold enrichment (6-mer frequency, TF over GST control). With CGAAGT the binding signal was 1 fold enrichment (6-mer frequency, TF over GST control). In the case of ATTAGT, the binding signal is reported as 1.2 fold enrichment (6-mer frequency, TF over GST control). For AGGGTT, the binding signal was 1.14 fold enrichment (6-mer frequency, TF over GST control). With AGAAGA the binding signal was 1.05 fold enrichment (6-mer frequency, TF over GST control). For GATCAT, the binding signal was 1.07 fold enrichment (6-mer frequency, TF over GST control). GCCTGG was tested, and the binding signal was 1.08 fold enrichment (6-mer frequency, TF over GST control). GAATAG was tested, and the binding signal was 1.02 fold enrichment (6-mer frequency, TF over GST control). With ATCAGA the binding signal was 1.05 fold enrichment (6-mer frequency, TF over GST control). With GCGAAT the binding signal was 1.17 fold enrichment (6-mer frequency, TF over GST control). For GATAAA, the binding signal was 1.02 fold enrichment (6-mer frequency, TF over GST control). GCCTAG was tested, and the binding signal was 1.03 fold enrichment (6-mer frequency, TF over GST control). For GCGATA, the binding signal was 1.07 fold enrichment (6-mer frequency, TF over GST control). In the case of CCCAGA, the binding signal is reported as 1.01 fold enrichment (6-mer frequency, TF over GST control). TTAGTG was tested, and the binding signal was 1.11 fold enrichment (6-mer frequency, TF over GST control). In the case of AGATAT, the binding signal is reported as 1.04 fold enrichment (6-mer frequency, TF over GST control). In the case of CGAATG, the binding signal is reported as 1.07 fold enrichment (6-mer frequency, TF over GST control). CATTAG was tested, and the binding signal was 1.1 fold enrichment (6-mer frequency, TF over GST control). With GCGATC the binding signal was 1.13 fold enrichment (6-mer frequency, TF over GST control).
